Measurements reported in PubChem BioAssay AID624465 (National Center for Advancing Translational Sciences (NCATS), 2012).
In all, about 360,000 compounds went through this assay and about 300 (0.083%) were called active. The sample holds actives, similar compounds and a random draw of the others, so the mix is not that of the screen. No stated cut-off is given here; in the data, active means activation above about 40%; inconclusive means between about 15% and that limit; inactive means weaker than that.

target: D(2) dopamine receptor (Homo sapiens) (UniProt P14416); assay: Beta-Arrestin HTS for Positive Allosteric Modulators of the Human D2 Dopamine Receptor: Agonists; details: DiscoveRx PathHunter D2 beta-arrestin, luminescence, 90 min; active compounds read high; 100% = 57 uM dopamine signal
Excerpt: There is great interest in identifying small molecule ligands for G-protein coupled receptors (GPCRs) as nearly 50% of all FDA-approved drugs target these important receptor proteins. […] Amongst the dopamine receptors (DARs), the D2 is arguably one of the most validated drug targets in neurology and psychiatry. For instance, all receptor-based antiparkinsonian drugs primarily work via stimulating the D2 DAR, whereas all FDA-approved antipsychotic agents are antagonists of this receptor. The D2 DAR is also therapeutically targeted in other disorders such as restless legs syndrome, tardive dyskinesia, Tourette's syndrome, and hyperprolactinemia.
To this end, a miniaturized qHTS screen was developed to be screened against the Molecular Libraries Small Molecule Repository (MLSMR). This assay seeks to identify agonists against the D2 DAR.
NIH Molecular Libraries Probe Production Network [MLPCN]
NIH Chemical Genomics Center [NCGC]
PI Name: David Sibley, National Institutes of Neurological Disorders and Stroke
DiscoveRx D2 cells were thawed from frozen stock and seeded at 2,100 cells/ 3 uL/well media (DiscoveRx Plating Reagent 2) with MultiDrop Combi dispenser (Thermo Scientific, Logan, UT) onto white tissue culture treated 1536-well Aurora plates (Brooks Automation, Chelmsford, MA) and allowed to attach overnight at 37 deg C, 5% CO2. Next, 23 nL/well of compound solutions in DMSO were added with a pintool transfer (Kalypsis, San Diego, CA). As the positive control, 1 uL/well dopamine (EC100, 57 uM final concentration) diluted in buffer (HBSS + 10 mM HEPES + SMB + 0.1% Tween-20) was dispensed to 1 column of each plate. The rest of the plate was dispensed with buffer only, 1 uL/well as well. The cells were stimulated by compounds or dopamine control for 90 minutes at 37 deg C, 5% CO2, after which 1.5 ul/well of DiscoveRx detection reagent was added with BioRAPTR FRD dispenser. The detection reagent was prepared by mixing of Galacton Star Substrate, Emerald II solution and PathHunter buffer (supplied by the assay kit) together at 1:5:19 proportion accordingly just prior to dispensing. The plates were incubated at ambient temperature for 1 hour and then the luminescent signal was read on ViewLux plate reader (PerkinElmer, Waltham, MA).

Sequence of D(2) dopamine receptor (Homo sapiens) (P14416 whole entry, looked up): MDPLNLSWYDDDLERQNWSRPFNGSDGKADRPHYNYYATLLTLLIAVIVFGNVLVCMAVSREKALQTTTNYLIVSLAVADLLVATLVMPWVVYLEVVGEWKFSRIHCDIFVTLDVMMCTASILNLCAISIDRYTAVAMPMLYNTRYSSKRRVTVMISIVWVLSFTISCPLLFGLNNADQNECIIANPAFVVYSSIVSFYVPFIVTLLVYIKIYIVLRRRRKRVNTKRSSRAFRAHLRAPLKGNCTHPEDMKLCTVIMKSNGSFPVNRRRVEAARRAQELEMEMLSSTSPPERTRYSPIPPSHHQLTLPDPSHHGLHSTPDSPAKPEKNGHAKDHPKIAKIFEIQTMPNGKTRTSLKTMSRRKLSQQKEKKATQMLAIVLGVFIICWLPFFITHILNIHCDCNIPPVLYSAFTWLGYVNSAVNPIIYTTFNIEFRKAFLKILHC

| SMILES | activation |
| --- | --- |
| CN(C(=O)c1cccc(NC(=O)Cc2ccc(NC(=O)C3CCCN(C(=O)C4CCCC4)C3)cc2)c1)C1CCC1 (stereo not given) | 1.94% (inactive) |
| CC(C)(C)C(=O)OCc1nc(-c2ccc(O)c(O)c2)cs1 | 78% (active) |
| O=C1CCC(C(=O)Nc2ccc(OC(F)F)cc2)N1 (stereo not given) | -0.767% (inactive) |
| COc1ccc(S(=O)(=O)N(C)C[C@H]2OCc3cnnn3CCCC(=O)N([C@H](C)CO)C[C@H]2C)cc1 | 4.14% (inactive) |
| O=C(O)C1CCN1C1CCCCC1 (stereo not given) | -0.715% (inactive) |
| COc1ccccc1N1CCN(S(=O)(=O)CCNC(=O)c2ccc(OC(C)C)cc2)CC1 | 4.66% (inactive) |
| Oc1ccccc1CNc1ncc(Br)cc1Br | 0.262% (inactive) |
| O=C(CN1CCN(C(=O)c2ccco2)CC1)Nc1ccc(Cl)c(C(F)(F)F)c1 | -0.549% (inactive) |
| COCCn1c(C)cc(C(=O)COC(=O)/C=C/c2cccc(OC)c2)c1C | -0.488% (inactive) |
| CC(C)C1C(=O)N(Cc2cn(CCC3OCCO3)nn2)CCS(=O)(=O)N1Cc1ccc(-c2ccccc2C(F)(F)F)cc1 (stereo not given) | -3.03% (inactive) |
| CC(=O)Nc1ccc(CNc2nc(NCCN(C)C)nc3cc(-c4ccccc4)sc23)cc1 | -1.9% (inactive) |
| COc1cc(C(=S)N2CCOCC2)cc(OC)c1OC(=O)c1ccc([N+](=O)[O-])cc1[N+](=O)[O-] | 48% (active) |
| O=C(c1ccco1)N1CCN(C(=S)Nc2cc(F)cc(F)c2)CC1 | 0.341% (inactive) |
| O=C(NCc1ccco1)c1ccc(NS(=O)(=O)c2cccc([N+](=O)[O-])c2)cc1 | 2.68% (inactive) |
| COc1cc([N+](=O)[O-])cc([N+](=O)[O-])c1NC(=O)N1CCOCC1 | 5.63% (inactive) |
| CN1C(=O)/C(=C/C=C2\SCCN2C)OC1=S | -3.31% (inactive) |
| O=S(=O)(NCCS(=O)(=O)N1CCN(c2ccccc2)CC1)c1ccc(F)cc1 | -3.38% (inactive) |
| O=C(OCC(=O)N1CCN(C(=O)c2ccco2)CC1)c1c(Cl)cccc1Cl | -10.9% (inactive) |
| CCCCN1C(=O)C(=O)N(CC(=O)Nc2cccc(C(C)=O)c2)C1=O | -3.6% (inactive) |
| CN(CC(=O)NC1CCCCC1)S(=O)(=O)c1cccc2cccnc12 | -4.91% (inactive) |
| O=C(NCCO)c1cccc(-c2cccc3nccn23)c1 | -5% (inactive) |
| O=C(CSc1nc2cccc(F)c2c(=O)n1-c1ccccc1)Nc1ccc2c(c1)CCC2 | 0.472% (inactive) |
| COc1ccc(S(=O)(=O)N(C)C[C@@H]2Oc3ccc(NS(=O)(=O)c4cn(C)cn4)cc3C(=O)N([C@@H](C)CO)C[C@@H]2C)cc1 | -2% (inactive) |
| COc1ccc(N(CC(=O)NC2CCCC2)C(=O)CS(=O)CC(=O)Nc2ccc3c(c2)OCO3)cc1 (stereo not given) | -1.02% (inactive) |
| Cc1ccccc1Nc1scc(-c2ccc(Br)cc2)[n+]1-c1ccccc1C | -4.78% (inactive) |
